# A selection: hits, their analogues and other compounds. The true share with any hit is near 3.2%.
# Coupling enz = coupling enzyme interference in Giardia aldolase counter-screen; coupling enzyme system counterscreen, AmpLite Red fluorescence; activity change, negative = inhibition, % at 58.2 µM, hits read low; hit rate 0.67% among 290,000; AID 2472; in the data active = activity change below about -30%; also: % is scaled to controls: 0 for no effect and ±100 for the full control effect
#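 Coupling enzymes only (glyceraldehyde-3-phosphate) + compound, at 57.5 uM final, 10 min RT; add substrate/coupling/AmpLite Red mix, 20 min RT; fluorescence ex 525/em 598 nm. Actives flag coupling-system interference.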
# GALK inhibitor = blocks human galactokinase activity | P51570 | Purified GALK, Kinase-Glo residual ATP luminescence | Potency, µM (highest dose often 57.5 µM), for inactives: at the highest dose activity change, negative = inhibition, actives largely listed as inhibitors | hit rate 0.007% among 270,000 | AID 1868; also: potency is read from the fitted curve at half-maximal effect; % is scaled to controls: 0 for no effect and ±100 for the full control effect
#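 5 nM enzyme, 35 uM ATP, 100 uM galactose, 20 mM HEPES pH8.0, 5 mM MgCl2; 1 h RT; residual ATP by Kinase-Glo Plus luminescence, qHTS format.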
# USP2a inh = USP2a (human) protease inhibition | USP2 core, Ub-CHOP2 coupled fluorogenic reporter, 485/531 | Potency, µM (highest dose often 38.3 µM), inactives show at the top dose activity change, negative = inhibition, hits mostly inhibitors | hit rate 0.01% among 330,000;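 also: potency is read from the fitted curve at half-maximal effect; plate controls were DMSO wells for no effect and full inhibition by NEM control for full effect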
# Target sequence (O75604 whole entry, looked up): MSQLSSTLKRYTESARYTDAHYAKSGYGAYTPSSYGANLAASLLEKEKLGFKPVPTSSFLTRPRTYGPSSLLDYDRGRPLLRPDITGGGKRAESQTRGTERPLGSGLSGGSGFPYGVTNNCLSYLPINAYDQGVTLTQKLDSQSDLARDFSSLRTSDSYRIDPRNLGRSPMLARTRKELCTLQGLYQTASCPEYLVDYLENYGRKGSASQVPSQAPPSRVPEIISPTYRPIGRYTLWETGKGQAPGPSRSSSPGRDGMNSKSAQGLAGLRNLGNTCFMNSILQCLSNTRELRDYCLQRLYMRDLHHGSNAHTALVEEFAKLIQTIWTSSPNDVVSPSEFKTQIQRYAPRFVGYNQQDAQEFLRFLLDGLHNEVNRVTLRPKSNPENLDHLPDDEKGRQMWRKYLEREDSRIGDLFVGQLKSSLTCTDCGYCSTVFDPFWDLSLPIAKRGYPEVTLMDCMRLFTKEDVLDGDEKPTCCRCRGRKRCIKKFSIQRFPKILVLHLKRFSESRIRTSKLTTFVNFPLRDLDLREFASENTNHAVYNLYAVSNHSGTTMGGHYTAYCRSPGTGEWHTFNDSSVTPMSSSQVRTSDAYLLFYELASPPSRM
#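 Deubiquitinase activity read as fluorescence (485/531 nm) after Ub-CHOP2 cleavage activates the enterokinase reporter on its substrate; USP2 core 10nM, Ub-CHOP2 and substrate 25nM each, 30min compound preincubation then 60min RT; data normalized to NEM, curves fitted.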
# PLK1 PBD block = inhibitors of human PLK1 polo-box domain binding | hit rate 2.8% among 360,000 | AID 720504 | Potency, µM, for inactives: max response, negative = inhibition, actives largely listed as inhibitors | P53350 | Plk1 PBD binding of FITC phosphopeptide, fluorescence polarization; also: potency is read from the fitted curve at half-maximal effect; series mostly up to about 57 µM; % is scaled to controls: 0 for no effect and ±100 for the full control effect; nearly all actives have a fitted effect of over 65% in size
# VDR inhibitor = inhibitors of human vitamin D receptor; VDR-SRC2-3 peptide fluorescence polarization, 2 h; Potency, µM, for the others: max response, negative = inhibition, most hits filed as inhibitors; hit rate 0.93% among 400,000; AID 504847; also: potency is read from the fitted curve at half-maximal effect; % is scaled to controls: 0 for no effect and ±100 for the full control effect
#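 Fluorescence polarization assay of small-molecule disruption of VDR binding to coregulator peptide SRC2-3. Compounds and controls pin-transferred, then read after 2 h incubation at ambient room temperature.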
# USP1-UAF1 inh = inhibitors of human USP1/UAF1 deubiquitinase; AID 743255; hit rate 0.23% among 390,000; O94782; recombinant USP1/UAF1, Ub-Rhodamine cleavage fluorescence; Potency, µM (highest dose often 57.1 µM), without a hit: at the highest dose activity change, negative = inhibition, most hits filed as inhibitors; also: potency is read from the fitted curve at half-maximal effect; % is scaled to controls: 0 for no effect and ±100 for the full control effect; nearly all actives have a fitted effect of over 60% in size
#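 USP1/UAF1 complex (1 nM) preincubated 15 min at room temperature with compound, then Ub-Rho substrate (150 nM final) added. Kinetic fluorescence at 480/540 nm over 6 reads at 60 s intervals; 50 mM HEPES pH 7.8, 0.5 mM EDTA, 0.1 mg/ml BSA, 1 mM TCEP, 0.01% Tween-20.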
# CASP1 redox cat = caspase-1 inhibition with catalase present; shares compounds with Coupling enz; caspase-1 Ac-WEHD-AFC fluorescence rate, catalase buffer; Potency, µM (top dose mostly 57.5 µM), for the others: at the highest dose activity change, negative = inhibition, actives largely listed as inhibitors; 30 tested, under 10 active; AID 888; active = well fitted inhibition curve with a large enough effect in the main read-out, with a control signal flat; inconclusive = small, poorly fitted or top-dose-only effect, or a change in a side signal; inactive = no such curve, though single readings can be large or run the other way
# Target sequence (P29466 120-297 limits assumed): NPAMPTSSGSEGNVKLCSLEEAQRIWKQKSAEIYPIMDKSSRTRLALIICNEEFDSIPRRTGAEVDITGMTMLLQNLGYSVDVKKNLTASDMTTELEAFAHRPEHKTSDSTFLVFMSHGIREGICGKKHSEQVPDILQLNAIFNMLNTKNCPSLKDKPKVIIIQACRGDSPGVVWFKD
# Target sequence (P29466 317-404 limits assumed): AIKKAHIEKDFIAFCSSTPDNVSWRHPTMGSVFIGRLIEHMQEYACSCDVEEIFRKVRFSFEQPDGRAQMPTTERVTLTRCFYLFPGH
# Casp1 confirm = blocks human caspase-1 activity in concentration-response | shares compounds with Coupling enz | purified caspase-1, fluorogenic substrate cleavage | Potency, µM (doses to about 57.5 µM), for inactives: at the highest dose activity change, negative = inhibition, usual class: inhibitors | hit rate 20% among 60 | AID 896; active = well fitted inhibition curve with a large enough effect in the main read-out, with a control signal flat; inconclusive = small, poorly fitted or top-dose-only effect, or a change in a side signal; inactive = no such curve, though single readings can be large or run the other way
# Casp7 confirm = confirmation of allosteric or competitive inhibitors of human caspase-7 | shares compounds with Coupling enz | recombinant caspase-7, fluorogenic substrate cleavage | Potency, µM (top dose mostly 57.5 µM), without a hit: at the highest dose activity change, negative = inhibition, actives largely listed as inhibitors | 60 tested, under 10 active | AID 897; active = well fitted inhibition curve with a large enough effect in the main read-out, with a control signal flat, not every such curve was filed as active; inconclusive = small, poorly fitted or top-dose-only effect, or a change in a side signal; inactive = no such curve, though single readings can be large or run the other way
# Casp7 cysteine = counter-screen for redox active caspase-7 inhibitors: cysteine buffer; shares compounds with Coupling enz; caspase-7 enzyme with cysteine, fluorogenic substrate, redox counterscreen; Potency, µM (series often up to 57.5 µM), for the others: top-dose activity change, negative = inhibition, usual class: inhibitors; 60 tested, under 10 active; active = well fitted inhibition curve with a large enough effect in the main read-out, with a control signal flat; inconclusive = small, poorly fitted or top-dose-only effect, or a change in a side signal; inactive = no such curve, though single readings can be large or run the other way
# Casp7 catalase = counter-screen for redox active caspase-7 inhibitors: catalase buffer. shares compounds with Coupling enz. Caspase-7 Ac-DEVD-AFC fluorescence rate, catalase buffer. Potency, µM (doses to about 57.5 µM), for the others: at the highest dose activity, negative = inhibition, hits mostly inhibitors. 30 tested, under 10 active. AID 909; active = well fitted inhibition curve with a large enough effect in the main read-out, with a control signal flat; inconclusive = small, poorly fitted or top-dose-only effect, or a change in a side signal; inactive = no such curve, though single readings can be large or run the other way
# Casp1 cysteine = counter-screen for redox active caspase-1 inhibitors: cysteine buffer. shares compounds with Coupling enz. recombinant caspase-1, fluorogenic substrate, cysteine buffer. Potency, µM (top dose mostly 57.5 µM), without a hit: at the top dose activity change, negative = inhibition, usual class: inhibitors. 60 tested, under 10 active. AID 929; active = well fitted inhibition curve with a large enough effect in the main read-out, with a control signal flat; inconclusive = small, poorly fitted or top-dose-only effect, or a change in a side signal; inactive = no such curve, though single readings can be large or run the other way
# VDR confirm = confirmation of human vitamin D receptor inhibitors; shares compounds with VDR inhibitor; VDR-coactivator inhibition assay, qHTS confirmation; Potency, µM, most hits filed as inhibitors; hit rate 89% among 840; AID 602199; also: potency is read from the fitted curve at half-maximal effect
# VDR FP = blocks human VDR-coactivator binding in fluorescein assay; VDR-coactivator binding, fluorescein fluorescence polarization; Potency, µM (highest dose often 57.1 µM), inactives show at the highest dose activity change, negative = inhibition, most hits filed as inhibitors; hit rate 48% among 840; shares compounds with VDR inhibitor; also: potency is read from the fitted curve at half-maximal effect
# VDR bla = VDR (human) inhibition, cell-based beta-lactamase validation; Potency, µM (top dose mostly 46.1 µM), without a hit: top-dose activity change, negative = inhibition, usual class: inhibitors; VDR beta-lactamase reporter cells, FRET ratio; cells co-treated with VDR agonist LG190178; shares compounds with VDR inhibitor; hit rate 23% among 840; also: potency is read from the fitted curve at half-maximal effect; % is scaled to controls: 0 for no effect and ±100 for the full control effect
# VDR viability = counter-screen for vitamin D receptor inhibitors: cytotoxicity. cytotoxicity counter-screen, cell viability, qHTS. AID 602204. shares compounds with VDR inhibitor. hit rate 18% among 840. Potency, µM (series often up to 48.3 µM), inactives show at the top dose activity change, negative = cytotoxicity, actives largely listed as cytotoxic;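 also: potency is read from the fitted curve at half-maximal effect; plate controls were DMSO for no effect and high-concentration cycloheximide for full effect; nearly all actives have a fitted effect of over 75% in size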
# TbPYK inh = Trypanosoma brucei pyruvate kinase inhibition, cherry-pick confirmation. shares compounds with PLK1 PBD block. recombinant TbPYK, Kinase-Glo ATP luminescence. Potency, µM (series often up to 76.9 µM), without a hit: at the top dose activity change, negative = inhibition, most hits filed as inhibitors. hit rate 67% among 890; also: potency is read from the fitted curve at half-maximal effect; % is scaled to controls: 0 for no effect and ±100 for the full control effect; nearly all actives have a fitted effect of over 70% in size
# TbPYK orthogonal = orthogonal confirmation of Trypanosoma brucei pyruvate kinase inhibitors; recombinant TbPYK, ADP-Glo luminescence, 60 min; Potency, µM (doses to about 76.9 µM), inactives show top-dose activity change, negative = inhibition, hits mostly inhibitors; hit rate 62% among 890; shares compounds with PLK1 PBD block; also: potency is read from the fitted curve at half-maximal effect; % is scaled to controls: 0 for no effect and ±100 for the full control effect; nearly all actives have a fitted effect of over 75% in size
# The depositor's hits bear a star; u = inconclusive; x = no result given. Unless noted, calls follow the shape of the dose curve; as a rule, active = well fitted curve in the direction sought with a large enough effect; inconclusive = small, poorly fitted or top-dose-only effect, or another doubt; inactive = no such curve, though single readings can be large; an effect the other way counts as inactive or inconclusive.
SMILES,Coupling enz,GALK inhibitor,USP2a inh,PLK1 PBD block,VDR inhibitor,USP1-UAF1 inh,VDR confirm,VDR FP,VDR bla,VDR viability,others
C=CCN(CC=C)C(=S)NC(=O)/C=C/c1ccc(C)cc1,8,3%,-1%,7%,0%,-16%,x,x,x,x,
COc1ccc(C(C2C(=O)CC(C)(C)CC2=O)C2C(=O)CC(C)(C)CC2=O)cc1COCC(F)(F)F,7,0%,2%,6.7µM*,20µM*,-15%,6*,u,26%,11%,
O=c1cc(-c2ccccc2)oc2c(O)c(O)ccc12,-9,x,x,x,13µM*,x,20*,25µM*,23µM*,u,
CCOc1ccc(Cl)cc1/C=C1/C(=O)ON=C1C,0,1%,1%,u,u,-16%,8.9*,3.5µM*,-5%,9%,
COc1ccc2c(c1)[C@H]1[C@H](CO2)[C@H](c2ccccc2)[C@]2(C)C(=O)Nc3ccccc3C(=O)N12,x,x,2%,-8%,-23%,-25%,x,x,x,x,
Cc1ccc(CN(Cc2ccco2)C(=S)NCC(=O)NC2CC2)cc1,0,1%,1%,-12%,-16%,-17%,x,x,x,x,
CC(/C=N/NC(=O)c1ccco1)=C\c1ccccc1,1,7%,0%,1%,11%,-17%,x,x,x,x,
Cc1ccccc1/C=C/C(=O)c1ccc([N+](=O)[O-])o1,x,x,3%,u,7.9µM*,-18%,6*,3.2µM*,8.2µM*,21µM*,
Clc1ccc(CN2C3=NCCCN3c3ccccc32)cc1Cl,1,-2%,0%,7%,-14%,-3%,x,x,x,x,
O=[N+]([O-])c1ccc2c(c1)S(=O)(=O)C=C2,-2,x,x,x,13µM*,x,22*,u,3.7µM*,6µM*,
COc1ccc(C2CC(=O)N3CN(c4ccc(C)c(Cl)c4)CSC3=C2C#N)cc1OC (stereo unspecified),-38*,2%,-2%,u,22µM*,-8%,x,x,x,x,CASP1 redox cat=-2%;Casp1 confirm=-8%;Casp7 confirm=-4%;Casp7 cysteine=-6%;Casp7 catalase=-5%;Casp1 cysteine=3%;TbPYK inh=u;TbPYK orthogonal=18µM*
CCC(C)(C)C1CCc2c(sc(N)c2C(N)=O)C1 (stereo unspecified),-1,-2%,6%,0%,u,-9%,x,x,x,x,
O=C(NCCCN1CCOCC1)c1ccc(CS(=O)(=O)c2cccc(C(F)(F)F)c2)o1,2,0%,0%,-5%,-7%,-8%,x,x,x,x,
CC(=O)Nc1cccc(C(=O)/C=C/c2ccc(Br)cc2)c1,-3,-5%,3%,-27%,25µM*,-15%,7.1*,8.9µM*,u,-19%,
COc1cc2c(cc1OC)C(c1ccc([N+](=O)[O-])cc1)NCC2 (stereo unspecified),2,4%,3%,12%,-18%,-9%,x,x,x,x,TbPYK inh=-6%;TbPYK orthogonal=-9%
Cc1cc([N+](=O)[O-])nn1CC(=O)Nc1ccc(Cl)cn1,2,-1%,-5%,-6%,3%,-8%,x,x,x,x,
Cc1ccc(/C=C2\C(=O)Nc3ccccc32)o1,-7,-1%,2%,-19%,-22%,-18%,x,x,x,x,TbPYK inh=u;TbPYK orthogonal=u
Cc1cccc(NC(c2ccc(O)cc2)c2ccc3ccc(C)nc3c2O)n1 (stereo unspecified),-8,0%,1%,4.2µM*,45µM*,-10%,11*,u,26%,0%,
O=c1cc(N2CCCCC2)c2ccccc2o1,3,13%,2%,1%,1%,-16%,x,x,x,x,
CCOC(=O)c1c(C2COc3ccccc3O2)csc1NC(=O)c1ccco1 (stereo unspecified),-4,2%,-2%,2.5µM*,u,-13%,u,2.2µM*,-25%,-4%,
CCN1/C(=C/C(C)=C/c2sc3ccccc3[n+]2CC)Sc2ccccc21,1,11%,-7%,14%,-27%,u,x,x,x,x,TbPYK inh=u;TbPYK orthogonal=-10%

# High-throughput results deposited in PubChem BioAssay by National Center for Advancing Translational Sciences (NCATS).
